About 14,000 (4.5%) of roughly 310,000 compounds showed an effect of 50% or more. The effect is printed as a negative number. Shown is part of a subset that was picked to be rich in strong results.
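Note: peak tail current of the secondary pulse compared with the same well before compound.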

Sequence of human ether-à-go-go-related gene (hERG) potassium channel (Q12809 whole entry, looked up): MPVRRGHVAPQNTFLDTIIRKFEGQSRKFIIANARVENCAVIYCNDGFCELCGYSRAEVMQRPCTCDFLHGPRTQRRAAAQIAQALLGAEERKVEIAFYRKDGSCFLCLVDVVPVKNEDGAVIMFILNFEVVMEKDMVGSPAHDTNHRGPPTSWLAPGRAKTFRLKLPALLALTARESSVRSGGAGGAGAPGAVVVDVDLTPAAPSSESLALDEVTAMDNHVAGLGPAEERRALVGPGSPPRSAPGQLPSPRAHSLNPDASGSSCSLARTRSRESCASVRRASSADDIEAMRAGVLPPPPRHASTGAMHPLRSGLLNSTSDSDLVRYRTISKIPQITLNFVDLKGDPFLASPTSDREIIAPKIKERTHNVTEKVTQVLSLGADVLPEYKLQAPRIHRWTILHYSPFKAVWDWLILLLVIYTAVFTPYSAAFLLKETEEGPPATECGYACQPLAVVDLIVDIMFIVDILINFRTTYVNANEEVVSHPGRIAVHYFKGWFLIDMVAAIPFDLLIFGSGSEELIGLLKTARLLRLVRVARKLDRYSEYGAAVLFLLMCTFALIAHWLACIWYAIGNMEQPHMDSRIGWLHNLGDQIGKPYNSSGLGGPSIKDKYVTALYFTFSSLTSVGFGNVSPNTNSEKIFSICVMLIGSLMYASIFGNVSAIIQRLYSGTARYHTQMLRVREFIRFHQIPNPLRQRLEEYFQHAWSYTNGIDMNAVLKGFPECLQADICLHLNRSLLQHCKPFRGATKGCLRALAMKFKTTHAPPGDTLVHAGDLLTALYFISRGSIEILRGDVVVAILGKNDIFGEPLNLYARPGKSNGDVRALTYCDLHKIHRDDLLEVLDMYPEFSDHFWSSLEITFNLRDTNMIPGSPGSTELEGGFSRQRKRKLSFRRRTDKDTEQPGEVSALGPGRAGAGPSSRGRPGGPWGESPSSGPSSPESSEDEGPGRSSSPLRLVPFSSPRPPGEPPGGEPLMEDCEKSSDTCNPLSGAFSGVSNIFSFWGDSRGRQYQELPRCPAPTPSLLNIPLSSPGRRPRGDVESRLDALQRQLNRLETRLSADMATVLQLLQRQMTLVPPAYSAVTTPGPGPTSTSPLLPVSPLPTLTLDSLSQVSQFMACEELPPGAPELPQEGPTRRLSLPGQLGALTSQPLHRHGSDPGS

This assay has as its target human ether-à-go-go-related gene (hERG) potassium channel (human, UniProt Q12809). Briefly: primary screen, population patch clamp on CHO cells stably expressing hERG; higher = less effect of the substance.
Consider `CCN1CCN(c2ccc(S(=O)(=O)N3CCCCC3)cc2NC(=O)COc2ccc(Cl)cc2)CC1`, for which the “hERG current change (%, negative = inhibition) at 10uM” value is given as -15.2%. Then `O=C(/C=C/c1ccccc1)NC(=O)c1ccccc1O`, with 9.95%. The value for `O=S(=O)(NCC(c1ccco1)N1CCN(c2ccccc2)CC1)c1ccc(F)cc1` (stereo not drawn) was 0.0547%; that for `COc1ccc(N2CCC(CNC(=S)Nc3c(C)cccc3C)C2)cc1` (stereo not drawn) was -4.72%.

For the compound `Cc1ccc(S(=O)(=O)NCC(c2cccnc2)N2CCN(Cc3ccccc3)CC2)cc1` (stereo not drawn), the “hERG current change (%, negative = inhibition) at 10uM” value is given as -73.1%. Then `Cc1cc(Cl)ccc1OCC(=O)Nc1nc(-c2cccs2)cs1`, with 15.6%; and `Cc1ccc([N+](=O)[O-])cc1S(=O)(=O)NCCc1cn2ccccc2n1`, with -2.95%; and `CCOC(=O)c1cc(C)n(-c2c(C)n(C)n(-c3ccccc3)c2=O)c1C`, with 21.6%.

As for `CCNC(=O)NC(=O)C(C)Oc1ccc(C(=O)OC)cc1` (stereo not drawn), the “hERG current change (%, negative = inhibition) at 10uM” value was 3.92%. Then `COc1ccc(-c2nnc(SCC(=O)N(Cc3ccccc3)C(C)(C)C)o2)cc1OC`, with -22.9%; and `CCn1c(SCCOc2ccc(Cl)cc2)nnc1-c1cccs1`, with -53.8%; and `O=C(NCCCn1ccnc1)c1ccc(Cl)cc1`, with -2.72%. Then `O=C(NCCNC(=O)c1ccccn1)c1cccc(F)c1`, with 23.7%. With `Cc1ccc2oc(=O)c3cnn(CC(=O)N(CCN(C)C)Cc4ccco4)c3c2c1`, the “hERG current change (%, negative = inhibition) at 10uM” value is reported as -25.7%. The value for `O=C(N/N=C(\c1ccccc1)c1cccnc1)c1cc(O)ccc1O` was 16.4%. The value for `CCCNC(=O)c1onc(CSc2ccc(F)cc2)c1C(=O)NCC1CC1` was -62.7%; that for `COc1ccccc1NC(=O)c1ccc(NC(=O)CN2CCN(C(=O)c3ccco3)CC2)cc1` was -72.9%.

As for `CCCCCn1c(N2CCCC2)nc2c1c(=O)n(C)c(=O)n2C`, the “hERG current change (%, negative = inhibition) at 10uM” value was -9.54%. Then `CCN(CC)S(=O)(=O)c1ccc(Cl)c(NC(=O)COc2ccc3c(C)cc(=O)oc3c2)c1`, with 7.69%. `C=CCn1c(COc2ccc(OC)cc2)nnc1SC(C)C(=O)NC1CC1` (stereo not drawn): the “hERG current change (%, negative = inhibition) at 10uM” value amounted to -11.6%.

As for `O=C(NCCCn1ccnc1)/C(=C\c1ccc(Br)cc1)NC(=O)c1ccccc1F`, the “hERG current change (%, negative = inhibition) at 10uM” value is on record as -74.3%. Then `C/C(N)=C(/C#N)C(=O)CSc1nc2cc(Cl)ccc2c(=O)n1Cc1ccco1`, with 16.8%; and `CC(C)C(=O)N1CCN(c2ccc(NC(=O)c3cccs3)cc2Cl)CC1`, with -14.7%.

`CC1=NNC(=O)C1CC(=O)N/N=C/c1ccc(C)o1` (stereo not drawn): the “hERG current change (%, negative = inhibition) at 10uM” value is on record as 10.7%.

Consider `Cc1ccc(S(=O)(=O)N2CCN(C(=O)c3ccco3)CC2)cc1C`, for which the “hERG current change (%, negative = inhibition) at 10uM” value is listed as -4.01%.

With `COc1cccc(OCCCN2CCCCC2)c1`, the “hERG current change (%, negative = inhibition) at 10uM” value is -16.2%. On to `Cc1cc(C)c(S(=O)(=O)c2ccccc2C)c(OCCN(C)C)n1`, for which the “hERG current change (%, negative = inhibition) at 10uM” value turned out to be -20.2%. For `COc1ccc(C(=O)C[n+]2ccccc2C)cc1.[Br-]`, the “hERG current change (%, negative = inhibition) at 10uM” value was found to be 13.3%.

With `O=C(CCN1CCCCC1)c1ccc2c(c1)OCO2`, the “hERG current change (%, negative = inhibition) at 10uM” value stood at -0.169%. The value for `CCOc1ccccc1Nc1cc(C)nc2ccc(C)cc12` was -70.1%; that for `Cc1ccc(-n2c(=O)[nH]c3ncccc3c2=O)cc1` was 30.2%; that for `CCN(c1ccccc1)S(=O)(=O)c1ccc(C(=O)NCCc2ccc(S(N)(=O)=O)cc2)cc1` was 5.49%. Then `O=C(O)c1cccc2c1C(=O)c1ccccc1C2=O`, with 19.7%. Regarding `CCN1CCN(CCCNC(=O)C2CCN(c3nnc(-n4cccc4)s3)CC2)CC1`, the “hERG current change (%, negative = inhibition) at 10uM” value was found to be -3.56%. Then `COc1ccc(C2=NN(c3ccccc3)C(c3cn(CCC(=O)O)nc3-c3ccccc3)C2)cc1` (stereo not drawn), with 1.09%. The value for `COC(=O)c1cc(NC(=O)CN(c2ccc3c(c2)OCO3)S(C)(=O)=O)ccc1Cl` was -8.58%; that for `O=C(c1ccc(F)cc1)N1CCC2(CC1)OCCO2` was 19%.

As to `COc1ccc(C2NS(=O)(=O)OCC2C)cc1` (stereo not drawn), the “hERG current change (%, negative = inhibition) at 10uM” value is 16.4%. Consider `Clc1cccc(Cl)c1CSc1nnc(CN2CCOCC2)n1-c1ccccc1`, for which the “hERG current change (%, negative = inhibition) at 10uM” value was determined as -28.9%. The value for `COc1ccccc1N1CCN(Cc2ccc3c(c2)OCO3)CC1` was -20.1%; that for `O=C(CCC(=O)N1CCN(S(=O)(=O)c2ccc(Cl)cc2)CC1)NC1CCCc2ccccc21` (stereo not drawn) was -52.6%; that for `Cc1ccc(Nc2cc(C)nc3ccccc23)c(C)c1` was -42.8%. In the case of `Nc1c(C(=O)CSc2nnc(Nc3ccc(F)cc3)s2)c(=O)[nH]c(=O)n1C1CC1`, the “hERG current change (%, negative = inhibition) at 10uM” value turned out to be 0.202%.

Regarding `COc1ccccc1NC(=S)NNC(=O)c1c(Cl)c(C)nn1C`, the “hERG current change (%, negative = inhibition) at 10uM” value is listed as 32.8%. The value for `Cc1ccc(S(=O)(=O)NC(C)(C)CN2CCC(Cc3ccccc3)CC2)cc1.O=C(O)C(=O)O` was -64.8%; that for `Cc1ccc(-c2nc(CS(=O)CC(=O)NC3CCCC3)c(C)o2)cc1` (stereo not drawn) was -13.3%; that for `O=C1C(C=NCCCn2ccnc2)=C(O)c2ccccc21` was -8.86%.

In the case of `Cc1nc(C(=O)N2CCCC(N3CCN(c4ccccc4C)CC3)C2)cs1` (stereo not drawn), the “hERG current change (%, negative = inhibition) at 10uM” value was -39.5%. Then `CCOc1cc(C(=O)N2CCc3cc(OC)c(OC)cc3C2)ccc1OC(F)F`, with -35.7%; and `COCCn1c(CN(C)Cc2ccccc2)nc2c1c(=O)n(C)c(=O)n2C`, with -6.15%. `CCOCCCNC(=S)N1CCCN(c2nc3cc(C)c(C)cc3cc2C#N)CC1`: the “hERG current change (%, negative = inhibition) at 10uM” value amounted to -36.4%. Consider `Cc1ccc(S(=O)(=O)NCCC2(C(C)C)CCOC(C)(C)C2)cc1` (stereo not drawn), for which the “hERG current change (%, negative = inhibition) at 10uM” value is given as -17.9%. Consider `O=C(NC1CC2CCC1C2)c1ccco1` (stereo not drawn), for which the “hERG current change (%, negative = inhibition) at 10uM” value turned out to be -5.69%. Then `c1ccc2nc3c(nc2c1)c1ccccc1n3CCN1CCOCC1`, with -48.5%; and `CCN(CC)S(=O)(=O)c1ccc(N2CCOCC2)c(NC(=O)COc2ccccc2C)c1`, with 8.22%. For `CCOc1ccc(S(=O)(=O)Nc2ccc(C(=O)N3CC(C)OC(C)C3)cc2)cc1` (stereo not drawn), the “hERG current change (%, negative = inhibition) at 10uM” value is 0.557%. As for `CCOc1ccc(C(=O)OCC(=O)NCCNC(=O)COC(=O)c2ccc(OCC)cc2)cc1`, the “hERG current change (%, negative = inhibition) at 10uM” value was determined as 13.8%.

Turning to `Cc1cc(=O)oc2cc(NC(=O)c3ccccc3Cl)ccc12`, the “hERG current change (%, negative = inhibition) at 10uM” value was found to be 28%. As for `CCN(CC)CCCNC(=O)C1CCC(CNS(=O)(=O)c2c(C)cc(C)cc2C)CC1` (stereo not drawn), the “hERG current change (%, negative = inhibition) at 10uM” value is -13.5%. The value for `O=C(Nc1ccccc1N1CCCC1)c1ccc(Cl)c(S(=O)(=O)N2CCOCC2)c1` was -41.4%. Take `COCCCn1c(C(=O)NCCN2CCOCC2)cc2c(=O)n3cccc(C)c3nc21`: the “hERG current change (%, negative = inhibition) at 10uM” value was -9.21%.

As to `O=C1CSC(c2cn(-c3ccccc3)nc2-c2cccs2)N1Cc1ccccc1` (stereo not drawn), the “hERG current change (%, negative = inhibition) at 10uM” value is -1.38%. In the case of `CC1CCN(c2ccccc2NC(=S)NC(=O)c2cccs2)CC1`, the “hERG current change (%, negative = inhibition) at 10uM” value was -50.2%.

As for `CCN(CC(=O)Nc1cc(Cl)ccc1C)C(=O)COc1cccc2c1OC(C)(C)C2`, the “hERG current change (%, negative = inhibition) at 10uM” value was -4.2%. Then `O=C(CN(c1cccc(Cl)c1)S(=O)(=O)c1ccc(Cl)cc1)NCc1ccccn1`, with -53.1%; and `COc1ccc(CSc2nc(C)[nH]c2[N+](=O)[O-])cc1[N+](=O)[O-]`, with 4.63%; and `O=C(CC1C(=O)NCCN1CC1CCCCC1)NCc1ccccc1Cl` (stereo not drawn), with -5.9%. The value for `O=C(Nc1ccccc1C(F)(F)F)c1ccc(CN2CCC(Cc3ccccc3)CC2)cc1` was -42.4%.

For the compound `Cc1c(N=C/C=C2\N(C)c3ccccc3C2(C)C)c(=O)n(-c2ccccc2)n1C`, the “hERG current change (%, negative = inhibition) at 10uM” value is listed as -53.7%.

As to `CCOc1cc(CN2CCN(c3ccc(C(C)=O)cc3)CC2)ccc1OC`, the “hERG current change (%, negative = inhibition) at 10uM” value is on record as -23.5%. The value for `O=C(NCCN1CCN(c2ccccc2)CC1)Nc1ccc(Cl)cc1` was -45.5%; that for `COc1cc(OC)cc(C(=O)N2CCN(C(=O)c3ccc(OC)c(OC)c3)CC2)c1` was -14%; that for `CCCc1nc2c(C)ccc(C)c2c(N)c1CC` was -62.5%. Take `CCN(CC)CCn1c(=S)[nH]c2ccc(Br)cc2c1=O`: the “hERG current change (%, negative = inhibition) at 10uM” value is on record as -66.7%.

Consider `Cc1cc(C)cc(N(CC(=O)Nc2ccc(Br)cc2)S(=O)(=O)c2c(C)[nH]c(=O)[nH]c2=O)c1`, for which the “hERG current change (%, negative = inhibition) at 10uM” value is on record as -76.4%.

Turning to `CCCn1c(CN(C)Cc2ccccc2)nc2c1c(=O)n(C)c(=O)n2C`, the “hERG current change (%, negative = inhibition) at 10uM” value turned out to be -23.4%.

`O=C(CN1CC[n+]2c(-c3cccs3)csc21)c1ccc(-c2ccccc2)cc1.[Br-]`: the “hERG current change (%, negative = inhibition) at 10uM” value is on record as -54.3%. For `COc1ccc(C(=O)N/N=C(\Cc2ncc[nH]2)c2ccccc2)cc1`, the “hERG current change (%, negative = inhibition) at 10uM” value was 2.43%. The value for `Cc1cc(N2CCOCC2)n2cc(-c3ccccc3)nc2n1` was -50.1%. Then `CCCCOc1c(Br)cc(CNCCCN2CCOCC2)cc1OC.Cl`, with -35%.

Turning to `Cc1ccc(NC(=S)N(CCCN2CCOCC2)Cc2ccccn2)cc1`, the “hERG current change (%, negative = inhibition) at 10uM” value is reported as -22.8%.

As to `CCC(=O)N1CCN(c2nc(CC)nc3sc4c(c23)CCCC4)CC1`, the “hERG current change (%, negative = inhibition) at 10uM” value is -71.7%. Turning to `COc1ccc(C2C3=C(CC(C)(C)CC3=O)Nc3c2c(=O)[nH]c(=O)n3Cc2ccccc2)cc1OC` (stereo not drawn), the “hERG current change (%, negative = inhibition) at 10uM” value is on record as -3.11%. Then `CCCCc1c(O)nc2sccn2c1=O`, with -2%; and `O=C(NCC(O)COc1ccc([N+](=O)[O-])cc1)c1ccccc1` (stereo not drawn), with -40.4%.

Turning to `CCOC(=O)N/N=C(\C)c1cccs1`, the “hERG current change (%, negative = inhibition) at 10uM” value was 20.2%.

For the compound `CC1CCC(C(C)C)C(OC(=O)COC(=O)c2ccc(=O)[nH]c2)C1` (stereo not drawn), the “hERG current change (%, negative = inhibition) at 10uM” value is -8.28%.
